We go through 57 compounds from ChEMBL document CHEMBL4513216, “Probing the Open Global Health Chemical Diversity Library for Multistage-Active Starting Points for Next-Generation Antimalarials” (ACS Infect Dis, 2020).

The whole screen tested about 65,000 compounds, of which about 2,100 (3.2%) showed an effect of 50% or more. The median lay at about -52%. Shown is part of a subset that was picked to be rich in strong results.

The experiment concerns Plasmodium falciparum. Description: Screen against P. falciparum Asexual Blood Stage (ABS), at 5uM. The experiment is classed as functional, Dd2. The conditions noted are these: tested at 5 uM.
As for `CCn1cc(S(=O)(=O)N2CCCCCC2c2cc(C)on2)cn1` (configuration not stated), the INHIBITION is recorded as 16.1%.
Turning to `O=C(Nc1ccccc1)c1n[nH]c(-n2cnnc2)n1`, the INHIBITION was -64.6%.
`CC(=O)NCCCNCc1ccc(Cl)c2cccnc12`: the INHIBITION is given as -36.6%.
With `Cc1cc(C)cc(C(=O)Nc2cccc(CN3CCCC3C(N)=O)c2)c1` (configuration not stated), the INHIBITION is given as -76.3%.
As for `Cc1cc2c(cc1CN1CCCCC1CCn1ccnc1C)OCO2` (configuration not stated), the INHIBITION worked out at 67.7%.
In the case of `CC1CCN(CCCNS(=O)(=O)c2cccc(F)c2)CC1` it was 54.9%.
In the case of `Cc1nc(CN2CC(Cc3ccccc3)CC2=O)no1` (configuration not stated), the INHIBITION is recorded as -37.6%.
With `Cc1ccc(C)n1C(C)C(=O)N1CCCN(Cc2cscn2)CC1` (configuration not stated), the INHIBITION was -16.5%.
In the case of `COCCC(=O)N1CCCC2(CCC(=O)N2CCOC)CC1` (configuration not stated) it was -122%; in that of `CC(=O)Nn1ccc2c(nnc3c(-c4ccccc4)cnn32)c1=O`, -65.6%; in that of `Cc1ccccc1-c1noc(CN2CCn3c(nnc3C3CC3)C2)n1`, 51.7%.
`Cn1nc(C(=O)N2CCSCC2)cc1NC(=O)c1ccco1`: the INHIBITION is -104%.
With `Cc1nc(CN2CCCCC2Cn2cncn2)nc2ccccc12` (configuration not stated), the INHIBITION is reported as -50.6%.
As for `Cn1ccnc1CNC[C@H]1Cn2cc(-c3ccccc3)nc2CO1`, the figure is 56.4%.
For `CCN(C(=O)CN1CCn2c(nnc2C2CC2)C1)C1=CCCCC1`, the INHIBITION is -67.6%.
As for `CCN(CC)CCn1cnc(-c2ccccc2)c1-c1cnn(CC)c1`, the figure is 20.8%; as for `COCC(=O)N1CCC2(CC1)CC(COC)N(Cc1ccccn1)C2` (configuration not stated), -56%; as for `O=C(c1cc(-c2ccn(CC3CC3)n2)n2ccccc12)N1CCOCC1`, 69.5%.
In the case of `COc1cc(CNCCc2cnn(C)c2)cc2c1OCCO2` it was -7.17%; in that of `c1ccc(CC2CCN(Cc3ccnc(-c4cccnc4)n3)CC2)cc1`, -20%.
In the case of `O[C@H]1CCN(CC2CC2)[C@H]1Cc1ccncc1` it was -6.99%.
Turning to `c1csc(CN2CCO[C@@H]3CN(C4CCOCC4)C[C@@H]3C2)c1`, the INHIBITION is recorded as -93.2%.
`Cc1noc(CNC(=O)CN(C)c2nc3c(C)ccc(C)c3s2)n1`: the INHIBITION is -71.5%.
As to `Cn1c(=O)c2c(n3ncnc13)NC(=O)CC2c1cccc(Br)c1` (configuration not stated), the INHIBITION is recorded as -61.2%.
For the compound `COc1ccc(-n2cccn2)cc1S(=O)(=O)N1C[C@H](C2CC2)[C@@H](N)C1`, the INHIBITION is listed as 58.9%.
Regarding `Clc1cccc(C(CNCc2ccccn2)N2CCOCC2)c1` (configuration not stated), the INHIBITION stood at 53.1%.
With `CCN1CCN(C2CCN(Cc3nnc(C(C)(C)C)o3)CC2)C1=O`, the INHIBITION was -29.7%.
With `OC(CNC1CCOCC1)c1cccc(OCc2ccccc2)c1` (configuration not stated), the INHIBITION was 53.2%.
In the case of `CN1CCCN(C(=O)NCc2ccccc2Cn2cncn2)CC1` it was -93.1%; in that of `CCN(CC)CC1CN(Cc2ccco2)Cc2nccn2C1` (configuration not stated), -52.4%; in that of `Cc1cc(CN(C)Cc2ncc(-c3ccccc3)o2)no1`, -107%.
`CN1N=C(C(=O)N(Cc2ccco2)C2CC2)CCC1=O`: the INHIBITION is -127%.
As for `CN(C)c1ccc(CNC2(c3ccc(F)cc3)CCOCC2)cc1F`, the figure is 28.8%; as for `CN1[C@H](Cn2cncn2)C[C@@H]2CN(Cc3ccsc3)CC[C@@H]21`, 38.2%.
On to `COc1ccc(C(=O)NCC(c2cccn2C)N2CCN(C)CC2)cc1` (configuration not stated), for which the INHIBITION is -35%.
Take `Cc1ccc(CNC(=O)NC2CCCc3c2cnn3CCO)cn1` (configuration not stated): the INHIBITION is -91.3%.
In the case of `CCCN1CCC(c2nc3ccc(NCc4cccnc4)cn3n2)CC1`, the INHIBITION worked out at -28.7%.
In the case of `COc1cccc(O)c1CN1CCCC(Nc2cccc(F)c2)C1` (configuration not stated), the INHIBITION is listed as 51.3%.
In the case of `O=C(CCCNCc1ccc(Cl)c2cccnc12)NC1CC1`, the INHIBITION is on record as 11.3%.
In the case of `Cc1nn(C)c(C)c1-c1ccnc(N(C)Cc2nc(C(C)C)no2)n1` it was 66.3%; in that of `COc1ccccc1C1(C(=O)NCCN2CCCCC2)CCOCC1`, -35.3%.
In the case of `COCC(=O)Nc1ccnc(OCCN(C)C)c1`, the INHIBITION is reported as -59.7%.
For `Cc1cc(-c2cnc(N3CCN(C)CC3)nc2-c2ccc(C)s2)on1`, the INHIBITION is -24%.
As for `Cc1cc2c(N)nc(=O)n(CC(=O)Nc3cccc(Cl)c3)c2s1`, the INHIBITION was -44.3%.
As for `O=C(CC1COCCN1S(=O)(=O)c1ccccc1)NCc1ccccn1` (configuration not stated), the figure is -170%; as for `O=C1NCc2ccccc2CC12CCCN(CCCc1ccccc1)C2` (configuration not stated), 39.2%.
In the case of `Cc1noc(C2CCCN2C(=O)C2CCC2)n1` (configuration not stated), the INHIBITION was -24%.
In the case of `Cn1ccnc1Sc1ccc(N)cn1` it was -78.1%; in that of `CN1CCC(N(CCc2ccccc2)C(=O)c2ccc(C#N)cc2)CC1`, 28.4%.
With `CCN(CC)c1ccc2ccc(C(=O)NC3CC3)cn12`, the INHIBITION is listed as -34.9%.
Turning to `Cc1nn(-c2ccccc2)c(C)c1-c1ccnc(N2CCCOCC2)n1`, the INHIBITION was -64.7%.
`CCc1cc(N[C@@H]2C[C@@H]3CC[C@H]2C3)n2nccc2n1`: the INHIBITION is listed as -125%.
Take `Cc1ccc(C(=O)NCCCNc2ccc(C(F)(F)F)cn2)cc1`: the INHIBITION is recorded as 35.4%.
For the compound `CN(Cc1ccccc1)c1ncccc1CNC1CCSCC1`, the INHIBITION was 26.2%.
`COCCN1CCC(NC(=O)NCC2(c3cccc(F)c3)CC2)C1` (configuration not stated): the INHIBITION was -77.2%.
With `Cc1nc(C2CCCN2Cc2nnc(C3CC3)o2)no1` (configuration not stated), the INHIBITION was determined as -171%.
In the case of `CCc1nc(C2CCCN(C(=O)c3ccccc3F)C2)no1` (configuration not stated) it was -49.5%.
